High-throughput results: PubChem, National Center for Advancing Translational Sciences (NCATS)
Rows were chosen to be rich in hits. Some 10% of all compounds tested hit in one or more screens of this group.
G9a block: qHTS Assay for Inhibitors of Histone Lysine Methyltransferase G9a; G9a H3K9 monomethylation, AlphaScreen, 2 h; Potency, µM (series often up to 102 µM), inactives show at the top dose activity, negative = inhibition, hits mostly inhibitors; hit rate 8.8% among 350,000; further: on the % scale 0 is the no-effect control and ±100 the full control effect; nearly all actives have a fitted effect of over 75% in size
Target sequence (Q96KQ7 913-1193 limits assumed): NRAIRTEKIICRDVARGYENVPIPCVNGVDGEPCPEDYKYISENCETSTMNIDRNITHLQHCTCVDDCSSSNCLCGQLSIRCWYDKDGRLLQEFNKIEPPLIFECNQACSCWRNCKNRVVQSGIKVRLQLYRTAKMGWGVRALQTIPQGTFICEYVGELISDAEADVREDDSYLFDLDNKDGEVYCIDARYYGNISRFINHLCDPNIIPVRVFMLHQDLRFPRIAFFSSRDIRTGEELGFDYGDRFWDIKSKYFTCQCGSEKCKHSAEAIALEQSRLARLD
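Chemiluminescent proximity detection of H3K9 monomethylation, read after 10 min bead incubation in the dark. Reaction: 20 nM G9a, 500 nM biotin-H3K9 peptide, 20 uM SAM cofactor, 2 h, room temperature, following 15 min enzyme-compound preincubation.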
JMJD2A Tudor: qHTS Assay for Inhibitors of JMJD2A-Tudor Domain. Lysine-specific demethylase 4A (Homo sapiens), O75164. AlphaScreen JMJD2A-Tudor / H3K4me3 peptide binding. Potency, µM (doses to about 114 µM), for the others: at the highest dose activity change, negative = inhibition, most hits filed as inhibitors. hit rate 4.4% among 390,000; further: on the % scale 0 is the no-effect control and ±100 the full control effect; nearly all actives have a fitted effect of over 50% in size
GLS inh: qHTS for Inhibitors of Glutaminase (GLS) | Glutaminase kidney isoform, mitochondrial (Homo sapiens), O94925 | GLS enzymatic activity, qHTS titration | Potency, µM (doses to about 45.5 µM), without a hit: at the highest dose activity change, negative = inhibition, actives largely listed as inhibitors | hit rate 0.21% among 410,000 | AID 624170, 2012; further: on the % scale 0 is the no-effect control and ±100 the full control effect
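Two-point fluorescence kinetic (t0, 30 min RT) for hKGA; glutamate detected via glutamate oxidase–HRP–Amplex Red. Substrate: 1 mM L-glutamine solution; buffer 45 mM KH2PO4, pH 8.2.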
HP1b chromo inh: HTS for Inhibitors of HP1-beta Chromodomain Interactions with Methylated Histone Tails. hit rate 0.56% among 390,000. Potency, µM (highest dose often 114 µM), without a hit: top-dose activity change, negative = inhibition, most hits filed as inhibitors. AlphaScreen HP1-beta / biotin-H3K9me3 peptide binding; further: nearly all actives have a fitted effect of over 70% in size
Target sequence (P83916 whole entry, looked up): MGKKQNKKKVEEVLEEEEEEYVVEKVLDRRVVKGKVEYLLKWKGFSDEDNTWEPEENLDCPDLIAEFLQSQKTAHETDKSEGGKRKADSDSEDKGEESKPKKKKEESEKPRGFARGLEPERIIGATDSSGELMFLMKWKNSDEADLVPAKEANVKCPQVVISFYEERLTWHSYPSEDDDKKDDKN
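HP1-beta protein (50 nM final) preincubated 30 min at room temperature with biotinylated H3(1-18)K9me3 peptide (50 nM) in PBS pH 7.4, 0.01% Tween-20, then compound added for 30 min. AlphaScreen streptavidin donor/nickel chelate acceptor beads (10 ug/mL final), 30 min dark, luminescence read.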
BAZ2B inh: qHTS Assay for Inhibitors of BAZ2B; Bromodomain adjacent to zinc finger domain protein 2B (Homo sapiens), Q9UIF8; AlphaScreen BAZ2B-H3K14Ac peptide displacement; Potency, µM (top dose mostly 114 µM), without a hit: at the highest dose activity change, negative = inhibition, usual class: inhibitors; hit rate 4.4% among 360,000; further: on the % scale 0 is the no-effect control and ±100 the full control effect; nearly all actives have a fitted effect of over 60% in size
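Protein-peptide AlphaScreen: BAZ2B 50 nM, b-H3K14Ac 50 nM, 1x PBS pH 7.4 + 0.01% Tween-20. Preincubation 30 min RT; cpd 30 min RT (top 110 uM); beads 20 min RT, light-protected.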
* = called active by the depositor; ? = inconclusive; nt = no result shown; [ ] = dose if it differs, or a comment. The call rests on the fitted dose curve; in most records, active means well fitted curve in the direction sought with a large enough effect; inconclusive means small, poorly fitted or top-dose-only effect, or another doubt; inactive means no such curve, though single readings can be large; an effect the other way counts as inactive or inconclusive. Potency means the concentration at half of the fitted maximal effect.

SMILES	G9a block	JMJD2A Tudor	GLS inh	HP1b chromo inh	BAZ2B inh
Cc1cc(NC2CCCCC2)nc(N2CCOCC2)n1	26%[59 µM]	2%	-1%	42%	8%
O=C1C=CC(=O)N1c1ccc2c(c1)Cc1cc(F)ccc1-2	nt	-3%	-4%	4%[57 µM]	nt
Cc1n(CC(O)COCc2ccccc2)c2ccccc2[n+]1C (centres undefined)	17%[59 µM]	-8%	-2%	24%	56µM*
Cc1cccc(C)c1NC(=O)CN(C)C(=O)c1ccc(-c2cccc(C(F)(F)F)c2)o1	-11%	-6%	10%	-3%	?
CCn1c(CSc2nc3ccccc3[nH]2)nc2cc(C(=O)O)ccc21	-45%[12.7 µM]	?	14%	5%	?
O=C1c2ccccc2-c2cccc(C(=O)N3CCCCCC3)c21	0%[59 µM]	-17%	9%	36%	2%
Cc1ccc(C(=O)c2nc3c(n2O)CCCC3)cc1	?	35µM*	-1%	-2%	5%
Cc1nnc(SCc2ccc(F)cc2)s1	-1%[12.7 µM]	8%	-7%	45%	15%
COc1ccc(/C=N/NC(=O)c2cnccn2)c(OC)c1OC	?	-12%	0%	30%	-11%
COc1ccc(Cn2nnnc2C(c2ccccc2OC)N2CCC(C(N)=O)CC2)cc1 (centres undefined)	-11%[12.7 µM]	-5%	19%	15%	11%
CCc1nc(SCC(=O)NCCc2ccccc2)c2oc3ccccc3c2n1	nt	-16%	-6%	10%	8%
Clc1ccc(-c2ccc(C=Nc3ccc(N4CCOCC4)cc3)o2)c(Cl)c1	35µM*	?	34%	-4%	-21%
CC(C)c1cc(CNC(=O)c2ccc(OC3CCN(Cc4ccccn4)CC3)cc2)on1	?	45µM*	-12%	2%	56µM*
CCOc1ccc(-c2nc(CSCC(=O)N3CCN(c4ccc(F)cc4)CC3)c(C)o2)cc1	?	-29%	10%	23%	-9%
O=C(NCC(c1cccs1)S(=O)(=O)c1cccs1)c1c(F)cccc1F (centres undefined)	-1%[59 µM]	-6%	1%	24%[57 µM]	3%
CCCOc1cccc(C2/C(=C(\O)c3ccc4c(c3)OCCO4)C(=O)C(=O)N2CCCn2ccnc2)c1 (centres undefined)	-50%	-1%	2%	19%	-22%
Cc1ccc(C)c2[nH]c(=O)c(CN(CC3CCCO3)C(=S)NCc3ccco3)cc12 (centres undefined)	45µM*	-18%	10%	19%	-31%
O=C(NCC(c1ccco1)N1CCc2ccccc2C1)c1ccc(Cl)c([N+](=O)[O-])c1 (centres undefined)	22%[2.33 µM]	?	4%	-25%	-39%
CCOc1cc(N2CCOCC2)c(OCC)cc1NS(=O)(=O)c1ccc(Cl)s1	?	?	59%	-2%	50µM*
O=[N+]([O-])c1ccccc1CNC1CCCCCC1	22µM*	50µM*	3%	?	?
CCCNC(=S)N1CCN(Cc2ccc3c(c2)OCO3)CC1	20µM*	28µM*	-9%	?	?
COc1ccc(OC)c(NC(=O)CCn2cccc2)c1	?	-30%	8%	-16%	50µM*
CN1C[C@H]2CON(C)[C@H]2C[C@H]1c1cccc(-c2ccccc2)c1	nt	-10%	17%	35%	nt
CCCOc1ccc(/C(O)=C2/C(=O)C(=O)N(CCOC)C2c2cccnc2)cc1 (centres undefined)	?	nt	nt	nt	-9%
N#Cc1nc(-c2cccs2)oc1NCCN1CCOCC1	-9%	?	0%	0%	-2%
SMILES	G9a block	JMJD2A Tudor	GLS inh	HP1b chromo inh	BAZ2B inh
S=c1[nH]nc(-c2ccco2)n1/N=C/c1cccc(Cl)c1	0.71µM*	79µM*	-10%	18%	-18%
CCn1c(O)c(C2=c3ccccc3=NC2=O)c2cc(Br)ccc21	?	-19%	-5%	7%	-35%
O=C(NC1CCCCC1)c1sc(=S)n2c1[nH]c(=O)c1ccccc12	nt	56µM*	-10%	?	?
COc1ccccc1C(CNC(=O)c1ccc(NS(=O)(=O)c2ccc(F)c(C)c2)cc1)N(C)C (centres undefined)	14%	-9%	-5%	38%	-21%
CCCCNC(=O)c1ccc2c(c1)NC(=O)C(CS(=O)(=O)Cc1cccc(C)c1)N2 (centres undefined)	14µM*	-12%	-14%	48%	10%[57.1 µM]
C#CCOCCOCCOCCNc1nc(N2CCN(C(=O)[C@H](C)n3cc(CCC(=O)O)nn3)CC2)nc(N2CCN(C(=O)[C@H](CCCCN)n3cc(CCCC)nn3)CC2)n1	nt	-17%	-8%	23%	nt
C/C(=N\Nc1ccccn1)c1ccc2c(c1)OCO2	8%	-16%	-6%	-7%	?
COc1ccc2[nH]c(C(=O)NCc3ccc4c(c3)OCO4)cc2c1	?	-27%	41%	?	-36%
c1ccc(-c2nc(NCCCn3ccnc3)c3oc4ccccc4c3n2)cc1	18µM*	?	2%	-20%	45µM*
CCOC(=O)c1ccc(N2C(=O)CC(N3CCCC(C)C3)C2=O)cc1 (centres undefined)	10µM*	-6%	0%	40%	4%
COc1ccccc1N1CCN(/N=C/C=C/c2ccccc2[N+](=O)[O-])CC1	11µM*	20µM*	-5%	?	11µM*
COC(=O)C1=C(C)N(CC(C)C)C(=O)C1	40µM*	-6%	5%	28%	7%
COc1ccc(CCNc2oc(COc3ccccc3F)nc2C#N)cc1OC	45µM*	-27%[11.4 µM]	18%	?	?
C/C(=C\C(=O)c1ccncc1)Nc1ccccc1O	13%	-14%	10%	20%	-38%
O=C1N=c2ccc(Br)cc2=C1c1sc(=O)[nH]c1O	45µM*	nt	nt	nt	?
Cc1ccc(S(=O)(=O)N[C@H](C(=O)Oc2ccc3c(C(F)(F)F)cc(=O)oc3c2)c2ccccc2)cc1	3.5µM*	28µM*	-25%	31%	7%
CCOC(=O)c1ccc(NC(=O)c2cc(C)nn2-c2ccccc2)cc1	-17%	-15%	3%	32%	-10%
COc1cc(C(=O)NCc2nnc(SCC(=O)Nc3cc(C)on3)o2)cc(OC)c1OC	1%	-5%	-3%	27%	nt
CCN1CCN(CCOc2ccc(Br)cc2C)CC1	7.9µM*	18µM*	0%	?	22µM*
CCSc1nc2ccccc2n1S(=O)(=O)c1ccccc1	50µM*	-21%	0%	34%	5%
CN1C=CC=C/C1=C1/N=C(c2ccccc2)OC1=O	3%	-6%	5%	44%	-6%
CC1C=CCC2C(=O)N(c3ccccc3OC(=O)c3cccs3)C(=O)C12 (centres undefined)	0%	-14%	-4%	40%	-16%
